From PubChem BioAssay
Shown is part of a subset that was picked to be rich in hits.
SARS PLpro yeast-1: SARS-CoV PLP inhibition in yeast. S. cerevisiae expressing SARS-CoV PLpro, growth rescue. Potency, µM (highest dose often 32.9 µM), inactives show at the top dose activity, positive = growth rescue, actives largely listed as activators. actives 0.19% (n = 330,000); calls by dose curve; further: potency means the concentration at half of the fitted maximal effect; 0% is about no effect; nearly all actives have a fitted effect of over 55% in size
AmpC inh no detg: blocks E. coli AmpC beta-lactamase in detergent-free assay | P00811 | AmpC nitrocefin hydrolysis, absorbance 480 nm, 0.0001% Triton | actives 0.52% (n = 330,000) | Potency, µM (titrated, usually from 57.1 µM), without a hit: top-dose activity change, negative = inhibition, usual class: inhibitors;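 further: potency means the concentration at half of the fitted maximal effect; plate controls were no compound for no effect and no enzyme for full effect; nearly all actives have a fitted effect of over 20% in size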
Target sequence (P00811 whole entry, looked up): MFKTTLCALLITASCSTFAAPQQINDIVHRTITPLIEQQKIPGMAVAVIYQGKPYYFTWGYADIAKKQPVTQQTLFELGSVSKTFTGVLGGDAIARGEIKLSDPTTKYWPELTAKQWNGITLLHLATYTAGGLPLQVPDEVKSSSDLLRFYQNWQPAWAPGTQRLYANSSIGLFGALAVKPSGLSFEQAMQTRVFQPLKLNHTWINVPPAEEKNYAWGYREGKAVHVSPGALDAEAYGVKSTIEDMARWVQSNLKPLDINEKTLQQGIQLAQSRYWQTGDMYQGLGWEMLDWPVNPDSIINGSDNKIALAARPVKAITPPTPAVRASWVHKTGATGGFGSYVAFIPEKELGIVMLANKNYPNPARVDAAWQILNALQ
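AmpC (5.3 nM in the dispensed reagent) in 20 mM phosphate pH 7.0 with 0.01% (detergent screen) or 0.0001% Triton X-100 was preincubated with compounds for 15 min at room temperature. Nitrocefin was then added from an 800 uM solution, and hydrolysis was followed at 480 nm.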
Shiga inhibitor: Shiga toxin inhibition; AID 2315; actives 9.2% (n = 290,000); Vero cells, Shiga toxin protein synthesis inhibition reporter; inhibition, % at 38.7 µM; in the data active means inhibition mostly above about 28%, no sharp cut-off; inactive means mostly below about 43%; further: 0% is about no effect
AMA1 RON2 block: inhibitors of Plasmodium falciparum AMA1-RON2 interaction; actives 0.2% (n = 360,000); Potency, µM (top dose mostly 58.2 µM), for inactives: at the top dose activity change, negative = inhibition, hits mostly inhibitors; AlphaScreen AMA1-biotinylated RON2 peptide binding; AID 720542;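 further: potency means the concentration at half of the fitted maximal effect; 0% = vehicle wells and -100% = peptide control; nearly all actives have a fitted effect of over 45% in size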
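AMA1 (3D7) with his tag at 25 nM final met compounds first, then biotinylated RON2 peptide at 25 nM; detection used donor plus acceptor beads, 10 µg/mL apiece, read by AlphaScreen after 30 min at room temperature.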
AmpC inh detg: inhibitors of E. coli AmpC beta-lactamase with detergent. P00811. AmpC hydrolysis of nitrocefin, absorbance 480 nm, 0.01% Triton. Potency, µM (series often up to 114 µM), for the others: top-dose activity change, negative = inhibition, most hits filed as inhibitors. actives 0.041% (n = 370,000). AID 485294;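 further: potency means the concentration at half of the fitted maximal effect; 0% = no-compound wells and -100% = no-enzyme wells; nearly all actives have a fitted effect of over 25% in size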
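AmpC (5.3 nM in the dispensed reagent) in 20 mM phosphate pH 7.0 with 0.01% (detergent screen) or 0.0001% Triton X-100 was preincubated with compounds for 15 min at room temperature. Nitrocefin was then added from an 800 uM solution, and hydrolysis was followed at 480 nm.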
CHX counter: affects cycloheximide protein synthesis inhibition readout, counter-screen. cell reporter, cycloheximide protein synthesis inhibition counterscreen. max response, %. actives 12% (n = 300,000). AID 2314; in the data active means max response mostly above about 13%, no sharp cut-off; inactive means mostly below about 14%; further: read at 38.3 µM for the half of the compounds with a filed dose; 0% is about no effect
SARS PLpro yeast-2: Rescues yeast growth by inhibiting SARS-CoV PLpro. shares compounds with SARS PLpro yeast-1. yeast expressing SARS-CoV PLpro, growth phenotype rescue. calls only. actives 19% (n = 1,000). AID 652038; call rule not given here
Active calls of the source: *; i = inactive; ? = inconclusive; . = no result given; + = active, no number; [ ] = remark or other dose. Unless noted, the call rests on the fitted dose curve; in most records, active means well fitted curve in the direction sought with a large enough effect; inconclusive means small, poorly fitted or top-dose-only effect, or another doubt; inactive means no such curve, though single readings can be large; an effect the other way counts as inactive or inconclusive.

SMILES	SARS PLpro yeast-1	AmpC inh no detg	Shiga inhibitor	AMA1 RON2 block	AmpC inh detg	CHX counter	SARS PLpro yeast-2
COc1ccc(OCC(=O)Nc2ccc(O)c(-c3nc4ccccc4s3)c2)cc1	.	.	.	.	2%	.	.
O=c1cc(CO)oc(C(Nc2ccccn2)c2ccccc2Cl)c1O (stereo not given)	13µM*	-25%	-8	-9%	-12%	11	i
Cc1ccc(S(=O)(=O)c2nc(S(=O)(=O)c3ccccc3)sc2N2CCN(CCO)CC2)cc1	4%	156%	7	-13%	-16%	17	.
Cc1ccc(N2CC(C(=O)OCC(=O)Nc3ccccc3C)CC2=O)cc1 (stereo not given)	?	-1%	.	-3%	5%	.	?
Cc1ccc2nc(NC(=O)c3cccs3)sc2c1	-1%	-48%	80	1%	?	25	.
Cc1ccc(-n2c(O)c(/C=N/NC(=O)C3COc4ccccc4O3)c3ccccc3c2=O)cc1 (stereo not given)	?	-37%	-2	69%	-2%	-3	?
CC1(C)Cc2c(C#N)c(NCc3ccco3)nc(-c3ccco3)c2CO1	?	-32%	-14	-4%	-4%	6	i
COc1cc(/C=C/c2ccc3cccc([N+](=O)[O-])c3n2)ccc1OCC#N	18%	?	-6	?	-10%	16	.
O=C(N/N=C/c1c(O)n(-c2ccccc2Cl)c(=O)c2ccccc12)C1COc2ccccc2O1 (stereo not given)	11µM*	-27%	-7	84%	-3%	2	+
O=S(=O)(c1ccc(NC2CCCc3ccccc32)nc1)N1CCOCC1 (stereo not given)	-8%	15%	-4	-7%	?	-4	.
CC1CCCCC1NC(=O)NC(=O)CCl (stereo not given)	?	1%	-1	0%	20%	0	+
CCCC1(c2ccccc2)NC(=O)N(CC(=O)N2CC(=O)Nc3ccccc32)C1=O (stereo not given)	2%	-20%	.	9%	4%	.	.
O=C(CCc1nc(-c2ccccc2)no1)NCc1cccnc1	-11%	-5%	20	-5%	-1%	6	.
COc1ccc(C)cc1CN1C(=O)c2ccccc2C1=O	-1%	-16%	21	28%	5%	8	.
Cc1[nH]n(-c2ccccc2)c(=O)c1/C=N\NC(=O)C1COc2ccccc2O1 (stereo not given)	10µM*	-43%	-8	11%	-1%	24	i
O=C(N/N=C\c1cccc([N+](=O)[O-])c1O)C1COc2ccccc2O1 (stereo not given)	13µM*	-24%	-7	-7%	6%	-4	i
COC(=O)c1sc(NC(=S)NC(=O)c2cccc(Br)c2)nc1C	?	81%	70*	19%	?	34*	?
COC(=O)C1(S(=O)(=O)c2cc(Br)cc3c2N(C(C)=O)CC3)CC1	?	3%	-12	10%	-9%	-1	i
CCN(CC)S(=O)(=O)c1cccc(NC(=O)COc2ccc(Cl)cc2Br)c1	-11%	-6%	4	7%	?	9	.
Cc1ccc(C(C#N)N2CCOCC2)cc1 (stereo not given)	4%	-11%	25	16%	4%	-2	.
CCOc1ccc(NC(=O)NC2CCOC(C)(C)C2)cc1 (stereo not given)	?	-7%	-19	6%	2%	-3	i
COc1ccc(C(Nc2ccccn2)c2oc(CO)cc(=O)c2O)cc1 (stereo not given)	11µM*	-15%	-14	-11%	?	-2	i
O=C1NC(=O)N(Cc2ccccc2)C(=O)/C1=C\c1ccco1	2%	-26%[11.4 µM]	-10	?	-15%	-1	.
CC1CCCC(NC(=O)NC(=O)CCl)C1C (stereo not given)	?	-1%	-8	-8%	15%	4	+
O=C(CC1CCCCC1)N1CCCC(c2nc(-c3ccc(S(=O)(=O)N4CCCC4)cc3)no2)C1 (stereo not given)	-11%	0%	-6	-4%	3%	-6	.
Cn1c[n+](C)cc1C(O)c1ccccc1 (stereo not given)	4%	-11%	-15	0%	?	6	.
CCc1ccc(CNC(=O)CCCn2nc(C)n3ccnc3c2=O)cc1	?	-16%	-6	18%	-12%	1	i
COc1ccc(NC(=O)COC(=O)c2ccc3ccccc3n2)cc1	-1%	-16%	.	-17%	4%	.	.
c1cc(CNCCc2ccc3c(c2)OCO3)ccn1	0%	14%	.	?	?	-3	.
CC1=NNC(=O)C1CC(=O)N/N=C/c1sccc1C (stereo not given)	3%	-9%	1	-18%	2%	12	.
